Screening data deposited in PubChem BioAssay by National Center for Advancing Translational Sciences (NCATS).
HEK293 cAMP ctrl: counter-screen for TSHR agonists: cAMP increase in parental HEK293; parental HEK293 CNG cAMP sensor, membrane potential fluorescence; Potency, µM (top dose mostly 57.1 µM), most hits filed as activators; actives 2.5% (n = 73,000); AID 938; further: nearly all actives have a fitted effect of over 55% in size
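Parental HEK 293 cells stably expressing a modified CNG channel (no TSHR) report cAMP rise as membrane depolarization. Membrane potential dye with 100 uM RO 20-1724 was loaded for 60 min at room temperature, then compound added for 30 min; fluorescence read at 590 nm.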
Bst PK mod: alters activity of Bacillus stearothermophilus pyruvate kinase; actives 1.2% (n = 51,000); Potency, µM; purified pyruvate kinase, luminescence ATP production; ribose 5-phosphate activator present at AC10; AID 361; in the data active means potency below about 11 µM; inconclusive means mostly about 12 µM to 25 µM;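 the screen sought inhibitors and activators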
Tau filament bind: binds recombinant human tau filaments. actives 2% (n = 71,000). Potency, µM (series often up to 57.1 µM). recombinant tau filaments, thioflavin S fluorescence, 15 h; filaments grown with octadecylsulfate alongside compound;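 further: actives lower thioflavin S fluorescence by blocking filaments or displacing dye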
Target sequence (P10636 whole entry, looked up): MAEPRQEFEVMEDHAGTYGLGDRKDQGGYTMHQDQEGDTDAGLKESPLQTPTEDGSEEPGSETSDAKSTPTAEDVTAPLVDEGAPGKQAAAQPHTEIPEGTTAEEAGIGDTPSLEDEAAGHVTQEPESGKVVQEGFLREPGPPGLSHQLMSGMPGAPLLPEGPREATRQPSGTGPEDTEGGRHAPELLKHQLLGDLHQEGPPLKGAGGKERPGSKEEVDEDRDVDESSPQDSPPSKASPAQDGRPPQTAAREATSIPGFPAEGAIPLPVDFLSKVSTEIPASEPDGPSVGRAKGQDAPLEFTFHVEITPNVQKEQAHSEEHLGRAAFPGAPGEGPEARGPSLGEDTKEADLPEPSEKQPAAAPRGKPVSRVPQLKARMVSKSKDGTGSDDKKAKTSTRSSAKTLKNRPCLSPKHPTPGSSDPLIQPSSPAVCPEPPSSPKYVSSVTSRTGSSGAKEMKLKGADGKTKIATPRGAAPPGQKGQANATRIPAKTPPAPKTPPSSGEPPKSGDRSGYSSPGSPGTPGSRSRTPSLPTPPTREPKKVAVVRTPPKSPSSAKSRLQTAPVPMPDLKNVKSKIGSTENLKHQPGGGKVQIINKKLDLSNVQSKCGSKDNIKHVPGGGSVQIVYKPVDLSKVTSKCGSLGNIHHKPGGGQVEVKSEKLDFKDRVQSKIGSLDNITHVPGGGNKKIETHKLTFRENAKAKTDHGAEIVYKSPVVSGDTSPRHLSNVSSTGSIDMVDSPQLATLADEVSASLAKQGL
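Tau 2 uM in ThS buffer dispensed; compound added; 60 uM ODS added (finals 1 uM tau, 30 uM ODS); 15 h 37 C; fluor ex450/em510.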
TSHR agonist: activates the human thyroid stimulating hormone receptor. P16473. HEK293-CNG-TSHR cells (CNG channel as cAMP sensor), membrane potential dye, cAMP. Potency, µM (titrated, usually from 57.1 µM), most hits filed as activators. actives 0.48% (n = 73,000). AID 926; active means well fitted activation curve with a large enough effect in the main read-out, with a control signal flat, not every such curve was filed as active; inconclusive means small, poorly fitted or top-dose-only effect, or a change in a side signal; inactive means no such curve, though single readings can be large or run the other way; reference of the percent scale not stated here;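 further: the control signal comes from parental cells without the receptor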
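HEK 293 cells stably expressing TSHR and a modified CNG channel, with CNG-only parental cells as counterscreen, were preloaded 60 min at room temperature with membrane potential dye containing 100 uM RO 20-1724. Compound exposure was 30 min, and depolarization was read as fluorescence at 590 nm.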
15-hLO inh: 15-hLO (ALOX15) enzyme inhibition. purified 15hLO-1, xylenol orange hydroperoxide absorbance. actives 1.4% (n = 74,000). Potency, µM (highest dose often 57.1 µM), hits mostly inhibitors. AID 887; further: nearly all actives have a fitted effect of over 55% in size
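Compounds were preincubated 15 min at room temperature with 40 nM purified human enzyme (25 mM Hepes pH 7.5, 0.01% Triton X-100); 50 uM arachidonic acid reacted 6 min. Fe-xylenol orange detection, 30 min, absorbance ratio 573/405 nm.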
FLuc inh: blocks Photinus pyralis firefly luciferase activity; P08659; purified firefly luciferase, luminescence, 8 min; Potency, µM (highest dose often 57.1 µM), usual class: inhibitors; actives 2.2% (n = 72,000); AID 411; further: nearly all actives have a fitted effect of over 40% in size
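qHTS concentration-response profiling: light output of P. pyralis luciferase with luciferin and 10 uM ATP, imidazole buffer pH 7.2. Read by luminescence after 8-min room-temperature incubation.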
Large screens that a line does not name were inactive. Compounds with a hit are over-represented: about 7.8% of the library has one in this group of screens. Unless noted, the call rests on the fitted dose curve; in most records, active means well fitted curve in the direction sought with a large enough effect; inconclusive means small, poorly fitted or top-dose-only effect, or another doubt; inactive means no such curve, though single readings can be large; an effect the other way counts as inactive or inconclusive.

Cn1c(-c2ccccc2)cnc1SCc1nc2ccccc2c(=O)[nH]1	FLuc inh 5µM
Cc1ccc2nc(-c3cccc(S(=O)(=O)N(C)C)c3)cn2c1	HEK293 cAMP ctrl 25µM, TSHR agonist inconclusive, FLuc inh 13µM
CCC(C)(C)n1nnnc1C(C(C)C)N1CCN(C)CC1 (stereo not drawn)	none
NC(=O)c1cc(N)ccc1N1CCCC1	Tau filament bind 16µM, 15-hLO inh inconclusive
CCCCN(CC)S(=O)(=O)c1cccc2cccnc12	HEK293 cAMP ctrl 20µM, TSHR agonist inconclusive (no result: Bst PK mod)
C1CCN(c2nc3nonc3nc2N2CCCCC2)CC1	HEK293 cAMP ctrl inconclusive, TSHR agonist inconclusive (no result: Bst PK mod)
Cn1ccnc1SCc1cn2cc(Br)ccc2n1	HEK293 cAMP ctrl inconclusive, TSHR agonist inconclusive, FLuc inh 16µM
CCOC(=O)c1ccccc1NC(=O)CSc1nnc(Cc2cccn2C)n1-c1ccc(C)cc1	HEK293 cAMP ctrl 32µM, TSHR agonist inconclusive
CS(=O)(=O)Nc1cccc(-c2cncnc2NCc2cccnc2)c1	HEK293 cAMP ctrl inconclusive, TSHR agonist inconclusive (no result: Bst PK mod)
COc1ccc(C(C(=O)NC2CCCC2)N(C(=O)c2ccco2)c2ccc3c(c2)OCO3)cc1OC (stereo not drawn)	TSHR agonist 10µM
COc1ccccc1N1CCN(C/C(C)=C/c2ccccc2)CC1	none (no result: Bst PK mod)
COC(=O)CC[C@@H](C)[C@@H]1CC[C@@H]2[C@@H]3CC[C@H]4C[C@@H](O)CC[C@@]4(C)[C@@H]3CC[C@]21C	none (no result: Bst PK mod)
CC(=O)n1nc(-c2ccco2)nc1SCc1ccccc1	Tau filament bind 25µM, 15-hLO inh 4µM (no result: Bst PK mod)
COc1ccc([C@@H]2CC(=O)c3c(O)cc(O[C@@H]4O[C@@H](CO[C@@H]5O[C@@H](C)[C@@H](O)[C@@H](O)[C@H]5O)[C@@H](O)[C@@H](O)[C@H]4O)cc3O2)cc1O	none (no result: Bst PK mod, 15-hLO inh)
COc1ccc(N2CCN(C(=O)c3ccc(CS(=O)(=O)c4ccc(OC)cc4)o3)CC2)cc1	HEK293 cAMP ctrl inconclusive, TSHR agonist inconclusive (no result: Bst PK mod)
CCC(C)(C)n1nnnc1C(C(C)C)N1CCSCC1 (stereo not drawn)	HEK293 cAMP ctrl 6.3µM, TSHR agonist inconclusive
O=C1C(=C2CCCCC2)SC(=S)N1Cc1ccco1	15-hLO inh 4µM (no result: Bst PK mod)
Cc1cc(C)c2c(=O)n(CC(=O)NCCCN3CCN(c4ccccc4F)CC3)sc2n1	Tau filament bind inconclusive, 15-hLO inh inconclusive, FLuc inh 13µM (no result: Bst PK mod)
N#Cc1cc2cc3c(cc2nc1SCC(=O)OC1CCCCC1)OCO3	HEK293 cAMP ctrl 16µM, TSHR agonist inconclusive
O=C(OCn1nnc2ccccc2c1=O)C1CCCCC1	none
O=C(Nc1cccs1)NC1CCCC1	15-hLO inh 13µM
Cc1cccc(S(=O)(=O)Nc2cccc(-c3cn4ccsc4n3)c2)c1	none
O=C(O)c1cc(S(=O)(=O)Nc2ccc(O)cc2)ccc1Cl	none (no result: Bst PK mod, Tau filament bind, FLuc inh)
CN(C)c1ccc(C(c2nnnn2C(C)(C)C)N2CCc3ccccc3C2)cc1 (stereo not drawn)	HEK293 cAMP ctrl 15.8µM, TSHR agonist inconclusive
O=C(Nc1ccon1)c1cc2c(s1)CCCCCC2	HEK293 cAMP ctrl inconclusive, TSHR agonist inconclusive, 15-hLO inh inconclusive, FLuc inh 25µM (no result: Bst PK mod)
COc1ccccc1-n1cc(C(=O)NCC(=O)N2CCN(c3ccccn3)CC2)c2ccccc2c1=O	Bst PK mod inconclusive, FLuc inh 6.3µM
CCOc1ccc(N(CC(=O)NCc2ccc(F)cc2)S(=O)(=O)c2c(C)noc2C)cc1	none (no result: Bst PK mod)
C=CCn1c(SCC(=O)Nc2ccc(NC(=O)c3ccco3)c(OC)c2)nnc1-c1ccncc1	Tau filament bind 13µM
Cc1cccc2cc(COC(=O)c3ccccn3)c(=O)[nH]c12	none
Cc1ccc(CCNC(=O)C2CCN(S(=O)(=O)c3cccc4nonc34)CC2)cc1	none
COc1ccccc1NC(=O)CSc1nnc(Cc2cccn2C)n1CCc1ccccc1	HEK293 cAMP ctrl 20µM, TSHR agonist inconclusive, 15-hLO inh inconclusive
C=C(C)c1nc(N)nc(N)n1	none
CN(C)c1ncc2nc(-c3ccc(F)cc3)c(=O)n(Cc3cccs3)c2n1	none (no result: Bst PK mod)
O=C(COc1ccc(Cl)cc1)Nc1nc(-c2cccs2)cs1	HEK293 cAMP ctrl 25µM, TSHR agonist inconclusive (no result: Bst PK mod)
CC(=O)N1CCC2(CC1)CN(C(=O)Nc1cccc(C#N)c1)C2	HEK293 cAMP ctrl inconclusive, TSHR agonist inconclusive (no result: Bst PK mod)
CCCC(c1nnnn1C(C)(C)CC)N1CCN(C2CCCC2)CC1 (stereo not drawn)	HEK293 cAMP ctrl 1µM, TSHR agonist inconclusive
CC(=O)c1c(C)[nH]c(C(=O)Nc2cccnc2)c1C	none
Nc1nc(-c2ccc(Br)cc2)cs1	FLuc inh 13µM
Cc1nn(-c2ccccc2)c(Cl)c1C1C(C#N)=C(N)OC2=C1C(=O)CCC2 (stereo not drawn)	none
Cc1ccc(-c2ccc(OCC(=O)N3CCOCC3)cc2)cc1	FLuc inh 12.6µM (no result: Bst PK mod)
CCn1nc(C(=O)OCC(=O)c2ccc3c(c2)OCCO3)c2ccccc2c1=O	HEK293 cAMP ctrl inconclusive, Bst PK mod inconclusive, TSHR agonist inconclusive, FLuc inh 13µM
Cc1nnc(SCC(=O)c2c(N)n(C)c(=O)n(C)c2=O)[nH]c1=O	none
CC[C@@H]1Cn2c(c3nc(-c4ccccc4)nc-3n(C)c2=O)N1	15-hLO inh inconclusive (no result: Bst PK mod, Tau filament bind, FLuc inh)
COC(=O)c1cc2c(s1)-c1ccccc1OC2	none (no result: Bst PK mod, TSHR agonist)
COc1ccc(NC(=O)Nc2ccc(OCC(=O)N3CCOCC3)cc2)cc1OC	FLuc inh 12.6µM (no result: Bst PK mod)
COCCn1c(=O)c(C)nc2cnc(OCc3ccccc3)nc21	HEK293 cAMP ctrl 3.2µM, TSHR agonist inconclusive (no result: Bst PK mod)
Cc1csc(NC(=O)c2sc3nc(-c4cccs4)ccc3c2N)n1	Bst PK mod 7.4, 15-hLO inh inconclusive, FLuc inh 20µM
CC(c1ccco1)N(C(=O)COc1ccc(Cl)cc1)c1ccccn1 (stereo not drawn)	none
Cc1nnsc1NC(=O)OCC(C)C	HEK293 cAMP ctrl 13µM, TSHR agonist inconclusive
CCN(CCCNC(=O)C1CCN(S(=O)(=O)c2cccc3nonc23)CC1)Cc1ccccc1	Tau filament bind 20µM
Cc1c(Cc2ccccc2)sc(N)c1C(N)=O	Tau filament bind 15.8µM, 15-hLO inh inconclusive (no result: Bst PK mod)
O=C(O[C@@H]1Cc2c(O)cc(O)cc2OC1c1ccc(O)c(O)c1)c1cc(O)c(O)c(O)c1 (stereo partly drawn)	15-hLO inh 6.3µM (no result: HEK293 cAMP ctrl, Bst PK mod, Tau filament bind, TSHR agonist, FLuc inh)
CCc1ccc2oc(-c3cc(N=Cc4cccc(OC)c4O)ccc3O)nc2c1	Bst PK mod 1.3, Tau filament bind 13µM, FLuc inh 1.3µM
NCCSS(=O)(=O)CCN	none (no result: Bst PK mod)
O=C(c1ccccc1)C1C(=O)c2ccccc2C1=O	Tau filament bind inconclusive
